Laboratory results: PubChem BioAssay (NCI)
The panel holds about 83,000 compounds, 20% with a hit somewhere; the sample as a whole holds those more often.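 48-hour exposure, single concentration, 96-well plates; percent growth endpoint where 0 means no net growth. Active: below 10.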 A number with no mark means an inactive call. Activity calls are given as the source filed them.

system: SK-MEL-28 melanoma; test: NCI-60 one-dose screen, 48 h (100 = growth as untreated, 0 = no growth, -100 = all killed); settings: 10 µM unless noted
Procedure: Growth inhibition of the SK-MEL-28 human tumor cell line is measured as a screen for anti-cancer activity. Cells are grown in 96 well plates and exposed to the test compound for 48 hours. Compounds are tested at a single concentration, which is 10^-5 M for most compounds. The reported endpoint is percent growth (GI% or GIPRCNT), where numbers from 0 - 100% represent growth inhibition, and numbers from -100% - 0 represent cell death. For example, a value of 40 represents 60% growth inhibition. A value of 0 means no net growth occurred over the course of the experiment. A value of -40 indicates 40% of cells at the beginning of the experiment died by the end of the experiment. A value of -100 means all cells are dead at the end of the experiment.
NCI-60 Human Tumor Cell Lines Screen was performed using the standard one-dose NCI protocol, which is described in more detail at https://dtp.cancer.gov/discovery_development/nci-60/default.htm.
Compounds with GIPRCNT values below 10 were considered active. Activity score was based on GIPRCNT using the following formula: […]
Score is 0 for GIPRCNT values of 100 or above, 50 for GIPRCNT values of 0, and 100 for GIPRCNT values of -100.

Compound	growth
CC(C)(C)CC(C)(C)NC(=O)Nc1ncccc1OCc1ccccc1	103%
O=C(Nc1cccc(-c2ccc(N3CCOCC3)nn2)c1)Nc1cccc(C(F)(F)F)c1	88.7%
O=C(NNC(=O)c1ccc(NC(=O)c2ccccn2)cc1)Nc1ccc([N+](=O)[O-])cc1	99%
NC(=O)CSc1oc(-c2ccccc2)nc1S(=O)(=O)c1ccc(Br)cc1	87.7%
N#Cc1nc(-c2ccc(F)cc2)oc1S(=O)(=O)N1CCOCC1	85.7%
CN(C)CC(C)(C)C(=O)/C=C/c1ccccc1	-61.6% [25 µM] (active)
O=c1[nH]c(-c2ccccc2)nc2sc3cc(O)ccc3c12	93.9%
CC1CN(S(=O)(=O)c2oc(-c3ccc(Cl)cc3)nc2C#N)CC(C)O1 (stereo not given)	97.9%
COc1ccc(OC)c(-c2nc(SCC(=O)c3ccc(C#N)cc3)[nH]c(=O)c2C#N)c1	102%
CC1(C)CC(=O)C2=C(C1)N(c1ccc(OC(F)(F)F)cc1)C(N)=C(C#N)C2c1ccc(Br)cc1F (stereo not given)	90.8%
CC(=O)/C(=C\c1c(-c2ccccc2)[nH]c2ccccc12)S(C)(=O)=O	34.4%
N#Cc1nc(-c2ccc(Cl)cc2)oc1S(=O)(=O)N1CCN(c2ccc(F)cc2)CC1	104%
CCn1cc(C(=O)O)c(=O)c2cc(F)c(N3CCN(CC(=O)Nc4ccc(S(=O)(=O)Nc5nccc(C)n5)cc4)C(C)C3)c(F)c21 (stereo not given)	107%
CC(C)c1ccc(C(=O)Nc2sc3c(c2C(N)=O)CCC(=O)C3)cc1	7.57% (active)
COc1ccc(C(=O)/C=C/c2c(C(F)(F)F)nc3ccccn23)cc1OC	28.2%
O=C(C[C@]1(O)C(=O)Nc2ccccc21)c1cccc(C(F)(F)F)c1	91.6%
CC(=O)n1nc(C(=O)OC(C)(C)c2ccccc2)c2ccccc21	90.4%
CCN(CC)CCn1c2ccc(O)cc2c2sc3cc(O)ccc3c(=O)c21	54.5%
COc1ccccc1N1CCCCC1	102%
CCN(CC)CC(O)COc1c(Br)c(Br)c(Br)c2c1OC(C)(C)C2 (stereo not given)	64%

Compound	growth
O=C(/C=C/c1cccc(Cl)c1)c1cccc(OCCCOc2cccc(C(=O)/C=C/c3cccc(Cl)c3)c2)c1	108%
O=C(Nc1nc(-c2ccc(Cl)cc2)nc2c1sc(=S)n2-c1ccccc1)C(F)(F)F	78.9%
CCC(=O)Oc1ccc(-c2ccccc2)cc1Br	110%
CCN1C(=O)N(CC)C2C1NN=c1s/c(=C\c3ccccc3F)c(=O)n12 (stereo not given)	61.2%
Cn1cc(-c2csc(-c3cn(C(=O)OC(C)(C)C)c4ccc(Br)cc34)n2)c2ccnc(Cl)c21	94.7%
N#CC1=C(c2ccccc2)Nc2c(c(-c3ccc(Cl)cc3)nn2-c2ccccc2)C12C(=O)Nc1ccc(Cl)cc12 (stereo not given)	90.8%
O=C1/C(=C/c2cccc(F)c2)CN(C(=O)C(Cl)Cl)C/C1=C\c1cccc(F)c1	-80.3% (active)
O=S(=O)(Nc1ccc(Cl)c(C(F)(F)F)c1)c1ccc(-c2cnc(C3CC3)o2)cc1	19.4%
CN1CCN(C(=O)c2ccc(NC(=O)c3cc4c(nn3)NCCN4Cc3cc(Cl)ccc3Cl)cc2)CC1	89%
Cc1csc(Nc2nc(-c3ccccn3)nc(C(Cl)(Cl)Cl)n2)n1	87.6%
Clc1ccc(/C=N\N=C\c2ccc(Cl)c(Cl)c2)cc1Cl	101%
Cn1cc(-c2ccc3nc(-c4ccc(CC(=O)ONc5cc(C(C)(C)C)on5)cc4)cnc3c2)cn1	44.4%
Nc1nc2ccc(-c3nc4ccc5[nH]ncc5c4c4c3CCCC4)cc2s1	120%
c1cnc2c(-c3nc4ccc5[nH]ncc5c4c4c3CCCC4)c[nH]c2c1	88.8%
Fc1cnccc1C1CC(c2ccc(N3CCNCC3)cc2)=NN1 (stereo not given)	116%
Cc1cc(C)c2c(c1)N(C)c1ncnc(-n3cnc4cc(C)ccc43)c1CC2C (stereo not given)	62.9%
Nc1ncnc2c1C(c1ccccc1)c1ccc3ccccc3c1O2 (stereo not given)	103%
CCOC(=O)C/C(=N\Nc1cc(=O)[nH]c2ccc(Br)cc12)C(=O)OCC	107%
CCSC(SCC)c1ccc(Cl)cc1	115%
Oc1c(I)cc(I)cc1CNCc1ccccn1	48.6%
